Compound activity from PubChem.
TDP1 cell CPT: qHTS for Inhibitors of human tyrosyl-DNA phosphodiesterase 1 (TDP1): qHTS in cells in presence of CPT; AID 686979, 2013; Potency, µM (series often up to 46.2 µM), without a hit: top-dose activity change, negative = growth inhibition, hits mostly inhibitors; chicken DT40 Tdp1-/-;hTDP1 cells + 20 nM CPT, ATP luminescence, 48 h; 420,000 compounds, 12% hits; further: potency means the concentration at half of the fitted maximal effect; on the % scale 0 is the no-effect control and ±100 the full control effect; nearly all actives have a fitted effect of over 55% in size
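Cell growth measured by CellTiter-Glo luminescence after a minimum 48 h, 37 C compound exposure with 20 nM CPT in Tdp1-knockout DT40 cells stably expressing hTDP1, seeded 400/well; qHTS titration format.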
miR-21 act: qHTS Assay for Modulators of miRNAs and/orActivators of miR-21. HeLa miR-21 FLuc reporter, luciferase, 48 h. Potency, µM (titrated, usually from 38.3 µM), for inactives: top-dose activity change, positive = activation, usual class: activators. 340,000 tested, under 10 active. AID 2288, 2010;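 further: % of control where 0% means no effect; miR-21 action dims this reporter so a rising signal means less miR-21 action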
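HeLa cells endogenously expressing miR-21, stably carrying CMV-driven firefly luciferase with a downstream miR-21 binding site, 2000 cells/well. Titrations up to approximately 40 uM, 48 hours; luciferase luminescence read.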
uPA surface inh: qHTS for Inhibitors of Cell Surface uPA Generation; cell surface uPA generation assay, qHTS; Potency, µM (doses to about 38.3 µM), without a hit: top-dose activity change, negative = inhibition, most hits filed as inhibitors; 330,000 compounds, 0.31% hits; active means well fitted inhibition curve with a large enough effect; inconclusive means small, poorly fitted or top-dose-only effect; inactive means no such curve, though single readings can be large or run the other way; tested in mouse RAW 264.7 cells; further: potency means the concentration at half of the fitted maximal effect; on the % scale 0 is the no-effect control and ±100 the full control effect; nearly all actives have a fitted effect of over 55% in size
TDP1 cell noCPT: qHTS for Inhibitors of human tyrosyl-DNA phosphodiesterase 1 (TDP1): qHTS in cells in absence of CPT; DT40 Tdp1-/- hTDP1 cells, no CPT, ATP luminescence, 48 h; 420,000 compounds, 15% hits; Potency, µM (top dose mostly 46.2 µM), for the others: at the highest dose activity change, negative = growth inhibition, usual class: inhibitors; further: potency means the concentration at half of the fitted maximal effect; on the % scale 0 is the no-effect control and ±100 the full control effect; nearly all actives have a fitted effect of over 55% in size
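Compound effects on proliferation are scored in DT40 Tdp1-/-;hTDP1 cells in the absence of CPT. ATP levels (CellTiter-Glo luminescence) are recorded after a ≥48 hr, 37 °C incubation.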
TDP1 block: qHTS Assay for Inhibitors of Tyrosyl-DNA Phosphodiesterase (TDP1). Potency, µM (titrated, usually from 130 µM), for inactives: at the top dose activity change, negative = inhibition, usual class: inhibitors. recombinant TDP1, AlphaScreen DNA substrate cleavage. 350,000 compounds, 0.28% hits. Tyrosyl-DNA phosphodiesterase 1 (Homo sapiens), Q9NUW8; further: potency means the concentration at half of the fitted maximal effect; on the % scale 0 is the no-effect control and ±100 the full control effect; nearly all actives have a fitted effect of over 40% in size
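Tdp1 1 nM final; 15 min RT w/ cpd; substrate 15 nM, 5 min; beads 10 ug/ml, 10 min; AlphaScreen read. Neg ctrl: no enzyme.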
Numbers without * were called inactive; ? = inconclusive; · = no result shown. In the library only some 16% were active in any assay of this set; here they are far more common. Unless noted, the call rests on the fitted dose curve; in most records, active means well fitted curve in the direction sought with a large enough effect; inconclusive means small, poorly fitted or top-dose-only effect, or another doubt; inactive means no such curve, though single readings can be large; an effect the other way counts as inactive or inconclusive.

SMILES	TDP1 cell CPT	miR-21 act	uPA surface inh	TDP1 cell noCPT	TDP1 block
COCCOC(=O)c1c(C)n(C)c2ccc(OC(=O)c3c(OC)cccc3OC)cc12	?	0%	3%	16µM*	·
O=C(NCCCCc1ccccc1)c1nn(-c2ccccc2F)nc1CO	?	14%	·	?	-2%
Cc1[nH][nH]c(=O)c1N=Nc1ccc(Br)c(Cl)c1	?	·	-4%	23µM*	·
CCCc1c(-c2cccc(Br)c2)ncn1Cc1ccccc1OC	?	·	·	21µM*	·
Cc1cc(C)cc(S(=O)(=O)c2cnc3ccccc3n2)c1	?	11%	-14%	?	9%
Cc1nn(-c2ccccn2)c2nc(-c3cccs3)cc(C(=O)N3CCOCC3)c12	?	-20%	0%	?	7%
CCOc1ccc(C(=O)Nc2ccccc2N2CCN(C(=O)c3ccccc3)CC2)cc1[N+](=O)[O-]	7.3µM*	-1%	12%	12µM*	3%
CCc1ccccc1NC(=S)NNC(=O)c1ccccc1Cl	6.5µM*	-27%	3%	5.8µM*	8%
O=C(CC(O)c1ccccc1)Nc1ccccn1 (stereo unspecified)	-9%	·	0%	-9%	·
Cc1ccc(O)c(NC(=O)C2CC(c3c(F)cccc3Cl)=NO2)c1 (stereo unspecified)	-19%	-18%	-6%	?	4%
O=C(N/N=C(\c1ccccc1)c1ccccn1)c1ccccc1Cl	?	7%	9%	?	3%
COc1ccc(CC(=O)NC2CCN(Cc3nnnn3C(C)(C)C)CC2)cc1OC	-5%	1%	2%	-2%	-2%
CC(C)OC(=O)CSc1nc(N)c(C#N)c(-c2ccco2)c1C#N	-24%	-4%	-2%	?	8%
O=C(Nc1cccc(C(F)(F)F)c1)Nc1nnc(N2CCCCC2)s1	?	5%	·	?	0%
Cc1ccc(C(=O)n2c3ccccc3c3ccccc32)cc1	5.8µM*	-19%	-10%	6.5µM*	2%
O=C(NCc1cc(C(F)(F)F)ccc1Cl)c1cccc2c1C(=O)c1ccc(N3CCC(Cc4ccccc4)CC3)cc1S2(=O)=O	?	·	2%	?	0%
CCCCCCCCCCCCC/C=C\[C@@H](O)[C@H](CO)NC(C)=O	15%	·	·	?	10%
COc1ccc(CNC(=O)CCc2nc(-c3ccc(C)cc3)no2)c(OC)c1	?	4%	·	?	8%
